# Laboratory results taken from the supplement of paper PMC8728848.
# Many of the other results were omitted from the sample, so the strongest signals are more common in it than they were.
# B1: ACA (Amaranthus caudatus) (protein)
# chain: MAGLPVIMCLKSNNNQKYLRYQSDNIQQYGLLQFSADKILDPLAQFEVEPSKTYDGLVHIKSRYTNKYLVRWSPNHYWITASANEPDENKSNWACTLFKPLYVEEGNMKKVRLLHVQLGHYTQNYTVGGSFVSYLFAESSQIDTGSKDVFHVIDWKSIFQFPKRYVTFKGNNGKYLGVITINQLPCLQFGYDNLNDPKVAHEMFVTSNGTICIKSTYMNKFWRLSTDDWILVDGNDPRETNEAAALFRSDVHDFNVISLLNMQKTWFIKRFTSGKPGFINCMNAATQNVDETAILEIIELGSNN
# Tests used:
# Assay in all cases: glycan array binding signal (z-score within array); higher = stronger binding
# Details in all cases: glycan notation: IUPAC condensed, linker removed
# [1] = molecular target: Fuc(a1-2)[GalNAc(a1-3)]Gal(b1-4)GlcNAc(b1-6)GalNAc
# Outline: (§1)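 Arrays were curated from the Consortium for Functional Glycomics database, 3228 in total, and kept only where the protein sequence was available. Binding is expressed as a within-array Z-score. This score was averaged across arrays of the same protein sequence at different concentrations or buffers and across linkers, and negative values can be read as non-binding.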
# Fuc(a1-3)GlcNAc = molecular target: Fuc(a1-3)GlcNAc
# Outline: as §1
# [2] = molecular target: Fuc(a1-3)[Gal(b1-4)]Glc6S
# Outline: as §1
# [3] = molecular target: Gal(a1-3)Gal(b1-3)GlcNAc(b1-3)GalNAc
# Outline: as §1
# [4] = molecular target: Gal(a1-3)Gal(b1-4)GlcNAc(b1-6)GalNAc
# Outline: as §1
# [5] = molecular target: Gal(a1-3)Gal(b1-4)[Fuc(a1-3)]GlcNAc(b1-2)Man(a1-3)[Gal(a1-3)Gal(b1-4)[Fuc(a1-3)]GlcNAc(b1-2)Man(a1-6)]Man(b1-4)GlcNAc(b1-4)GlcNAc
# Outline: as §1
# Gal(a1-3)GalNAc = molecular target: Gal(a1-3)GalNAc
# Outline: as §1
# Gal(b1-3)Gal(b1-4)GlcNAc = molecular target: Gal(b1-3)Gal(b1-4)GlcNAc
# Outline: as §1
# [6] = molecular target: Gal(b1-3)GalNAc(a1-3)[Fuc(a1-2)]Gal(b1-4)Glc
# Outline: as §1
# [7] = molecular target: Gal(b1-3)GlcNAc(b1-2)[Gal(b1-3)GlcNAc(b1-6)]Man(a1-6)[Gal(b1-3)GlcNAc(b1-2)Man(a1-3)]Man(b1-4)GlcNAc(b1-4)GlcNAc
# Outline: as §1
# [8] = molecular target: Gal(b1-3)GlcNAc(b1-3)GalNAc
# Outline: as §1
# [9] = molecular target: Gal(b1-4)GalNAc(a1-3)[Fuc(a1-2)]Gal(b1-4)GlcNAc
# Outline: as §1
# Gal(b1-4)GlcNAc(b1-2)Man = molecular target: Gal(b1-4)GlcNAc(b1-2)Man
# Outline: as §1
# [10] = molecular target: Gal(b1-4)GlcNAc(b1-2)Man(a1-3)[Gal(b1-4)GlcNAc(b1-2)Man(a1-6)]Man(b1-4)GlcNAc(b1-4)[Fuc(a1-6)]GlcNAc
# Outline: as §1
# [11] = molecular target: Gal(b1-4)GlcNAc(b1-2)Man(a1-6)Man(b1-4)GlcNAc(b1-4)GlcNAc
# Outline: as §1
# [12] = molecular target: Gal(b1-4)GlcNAc(b1-3)Gal(b1-4)Glc
# Outline: as §1
# [13] = molecular target: Gal(b1-4)GlcNAc(b1-3)Gal(b1-4)GlcNAc(b1-2)Man(a1-3)[Gal(b1-4)GlcNAc(b1-3)Gal(b1-4)GlcNAc(b1-2)Man(a1-6)]Man(b1-4)GlcNAc(b1-4)GlcNAc
# Outline: as §1
# [14] = molecular target: Gal(b1-4)GlcNAc(b1-3)Gal(b1-4)GlcNAc(b1-2)Man(a1-3)[Gal(b1-4)GlcNAc(b1-3)Gal(b1-4)GlcNAc(b1-2)Man(a1-6)]Man(b1-4)GlcNAc(b1-4)[Fuc(a1-6)]GlcNAc
# Outline: as §1
# [15] = molecular target: Gal(b1-4)GlcNAc(b1-3)Gal(b1-4)GlcNAc(b1-3)Gal(b1-4)GlcNAc(b1-2)Man(a1-3)[Gal(b1-4)GlcNAc(b1-3)Gal(b1-4)GlcNAc(b1-3)Gal(b1-4)GlcNAc(b1-2)Man(a1-6)]Man(b1-4)GlcNAc(b1-4)GlcNAc
# Outline: as §1
# [16] = molecular target: Gal(b1-4)GlcNAc(b1-3)Gal(b1-4)GlcNAc(b1-3)[Gal(b1-4)GlcNAc(b1-3)Gal(b1-4)GlcNAc(b1-6)]GalNAc
# Outline: as §1
# [17] = molecular target: Gal(b1-4)GlcNAc(b1-3)Gal(b1-4)GlcNAc(b1-6)[Gal(b1-3)]GalNAc
# Outline: as §1
# [18] = molecular target: Gal(b1-4)GlcNAc(b1-3)[Fuc(a1-3)GlcNAc(b1-6)]Gal(b1-4)Glc
# Outline: as §1
# Gal6S(b1-3)GlcNAc = molecular target: Gal6S(b1-3)GlcNAc
# Outline: as §1
# Glc(a1-4)Glc = molecular target: Glc(a1-4)Glc
# Outline: as §1
# [19] = molecular target: GlcA3S(b1-3)Gal(b1-4)GlcNAc(b1-2)Man
# Outline: as §1
# [20] = molecular target: GlcNAc(b1-3)Gal(b1-4)GlcNAc(b1-3)Gal(b1-4)GlcNAc(b1-2)Man(a1-3)[GlcNAc(b1-3)Gal(b1-4)GlcNAc(b1-3)Gal(b1-4)GlcNAc(b1-2)Man(a1-6)]Man(b1-4)GlcNAc(b1-4)GlcNAc
# Outline: as §1
# [21] = molecular target: GlcNAc(b1-3)Gal(b1-4)GlcNAc(b1-3)Gal(b1-4)GlcNAc(b1-3)Gal(b1-4)GlcNAc(b1-2)[GlcNAc(b1-3)Gal(b1-4)GlcNAc(b1-3)Gal(b1-4)GlcNAc(b1-3)Gal(b1-4)GlcNAc(b1-6)]Man(a1-6)[GlcNAc(b1-3)Gal(b1-4)GlcNAc(b1-3)Gal(b1-4)GlcNAc(b1-3)Gal(b1-4)GlcNAc(b1-2)Man(a1-3)]Man(b1-4)GlcNAc(b1-4)[Fuc(a1-6)]GlcNAc
# Outline: as §1
# Kdn(a2-3)Gal(b1-4)Glc = molecular target: Kdn(a2-3)Gal(b1-4)Glc
# Outline: as §1
# [22] = molecular target: Man(a1-3)[Man(a1-6)]Man(a1-6)[Man(a1-2)Man(a1-3)]Man(b1-4)GlcNAc(b1-4)GlcNAc
# Outline: as §1
# [23] = molecular target: Neu5Ac(a2-3)Gal(b1-3)GlcNAc(b1-2)Man(a1-3)[GlcNAc(b1-4)][Neu5Ac(a2-3)Gal(b1-3)GlcNAc(b1-2)Man(a1-6)]Man(b1-4)GlcNAc(b1-4)GlcNAc
# Outline: as §1
# [24] = molecular target: Neu5Ac(a2-3)Gal(b1-3)[GlcNAc(b1-6)]GalNAc
# Outline: as §1
# [25] = molecular target: Neu5Ac(a2-3)Gal(b1-4)GlcNAc(b1-2)Man(a1-3)[Neu5Ac(a2-6)Gal(b1-4)GlcNAc(b1-2)Man(a1-6)]Man(b1-4)GlcNAc(b1-4)GlcNAc
# Outline: as §1
# [26] = molecular target: Neu5Ac(a2-3)Gal(b1-4)GlcNAc(b1-3)Gal(b1-4)GlcNAc(b1-2)Man(a1-3)[Neu5Ac(a2-3)Gal(b1-4)GlcNAc(b1-3)Gal(b1-4)GlcNAc(b1-2)Man(a1-6)]Man(b1-4)GlcNAc(b1-4)GlcNAc
# Outline: as §1
# [27] = molecular target: Neu5Ac(a2-3)Gal(b1-4)GlcNAc(b1-3)Gal(b1-4)GlcNAc(b1-3)Gal(b1-4)GlcNAc(b1-2)Man(a1-3)[Neu5Ac(a2-3)Gal(b1-4)GlcNAc(b1-3)Gal(b1-4)GlcNAc(b1-3)Gal(b1-4)GlcNAc(b1-2)Man(a1-6)]GalNAc
# Outline: as §1
# [28] = molecular target: Neu5Ac(a2-3)Gal(b1-4)GlcNAc(b1-3)[Neu5Ac(a2-3)Gal(b1-4)GlcNAc(b1-6)]GalNAc
# Outline: as §1
# [29] = molecular target: Neu5Ac(a2-3)Gal(b1-4)GlcNAc(b1-6)[Gal(b1-3)]GalNAc
# Outline: as §1
# [30] = molecular target: Neu5Ac(a2-3)Gal(b1-4)GlcNAc6S
# Outline: as §1
# [31] = molecular target: Neu5Ac(a2-3)[GalNAc(b1-4)]Gal(b1-4)GlcNAc
# Outline: as §1
# [32] = molecular target: Neu5Ac(a2-6)Gal(b1-4)GlcNAc(b1-3)Gal(b1-4)GlcNAc(b1-3)Gal(b1-4)GlcNAc(b1-2)Man(a1-3)[Neu5Ac(a2-6)Gal(b1-4)GlcNAc(b1-3)Gal(b1-4)GlcNAc(b1-3)Gal(b1-4)GlcNAc(b1-2)Man(a1-6)]GalNAc
# Outline: as §1
# [33] = molecular target: Neu5Ac(a2-6)Gal(b1-4)GlcNAc(b1-3)Gal(b1-4)GlcNAc(b1-3)[Neu5Ac(a2-6)Gal(b1-4)GlcNAc(b1-3)Gal(b1-4)GlcNAc(b1-6)]GalNAc
# Outline: as §1
# [34] = molecular target: Neu5Ac(a2-6)Gal(b1-4)GlcNAc(b1-3)Gal(b1-4)[Fuc(a1-3)]GlcNAc(b1-3)Gal(b1-4)[Fuc(a1-3)]GlcNAc
# Outline: as §1
# [35] = molecular target: Neu5Ac(a2-8)Neu5Ac(a2-3)Gal(b1-4)Glc
# Outline: as §1
# [36] = molecular target: Neu5Gc(a2-3)Gal(b1-4)GlcNAc(b1-3)Gal(b1-4)GlcNAc(b1-2)Man(a1-3)[Neu5Gc(a2-3)Gal(b1-4)GlcNAc(b1-3)Gal(b1-4)GlcNAc(b1-2)Man(a1-6)]Man(b1-4)GlcNAc(b1-4)GlcNAc
# Outline: as §1
# [37] = molecular target: Neu5Gc(a2-3)Gal(b1-4)[Fuc(a1-3)]GlcNAc
# Outline: as §1
# [38] = molecular target: Neu5Gc(a2-6)Gal(b1-4)GlcNAc
# Outline: as §1
binder,measurement,setting,value
B1,glycan array binding signal (z-score),[1],-0.116
same,glycan array binding signal (z-score),Fuc(a1-3)GlcNAc,-0.103
same,glycan array binding signal (z-score),[2],0.058
same,glycan array binding signal (z-score),[3],-0.395
same,glycan array binding signal (z-score),[4],-0.246
same,glycan array binding signal (z-score),[5],-0.878
same,glycan array binding signal (z-score),Gal(a1-3)GalNAc,0.156
same,glycan array binding signal (z-score),Gal(b1-3)Gal(b1-4)GlcNAc,0.13
same,glycan array binding signal (z-score),[6],-0.399
same,glycan array binding signal (z-score),[7],-0.184
same,glycan array binding signal (z-score),[8],0.052
same,glycan array binding signal (z-score),[9],-0.471
same,glycan array binding signal (z-score),Gal(b1-4)GlcNAc(b1-2)Man,-0.376
same,glycan array binding signal (z-score),[10],0.193
same,glycan array binding signal (z-score),[11],-0.378
same,glycan array binding signal (z-score),[12],-0.12
same,glycan array binding signal (z-score),[13],4.74
same,glycan array binding signal (z-score),[14],3.63
same,glycan array binding signal (z-score),[15],5.84
same,glycan array binding signal (z-score),[16],5.24
same,glycan array binding signal (z-score),[17],3.84
same,glycan array binding signal (z-score),[18],0.71
same,glycan array binding signal (z-score),Gal6S(b1-3)GlcNAc,-0.469
same,glycan array binding signal (z-score),Glc(a1-4)Glc,0.351
same,glycan array binding signal (z-score),[19],-0.456
same,glycan array binding signal (z-score),[20],3.43
same,glycan array binding signal (z-score),[21],0.586
same,glycan array binding signal (z-score),Kdn(a2-3)Gal(b1-4)Glc,-0.204
same,glycan array binding signal (z-score),[22],6.44
same,glycan array binding signal (z-score),[23],-0.413
same,glycan array binding signal (z-score),[24],-0.266
same,glycan array binding signal (z-score),[25],-0.42
same,glycan array binding signal (z-score),[26],3.13
same,glycan array binding signal (z-score),[27],9.87
same,glycan array binding signal (z-score),[28],0.132
same,glycan array binding signal (z-score),[29],0.029
same,glycan array binding signal (z-score),[30],-0.219
same,glycan array binding signal (z-score),[31],-0.069
same,glycan array binding signal (z-score),[32],3.17
same,glycan array binding signal (z-score),[33],4.69
same,glycan array binding signal (z-score),[34],0.326
same,glycan array binding signal (z-score),[35],-0.424
same,glycan array binding signal (z-score),[36],1.25
same,glycan array binding signal (z-score),[37],-0.167
same,glycan array binding signal (z-score),[38],-0.372
